According to PubChem BioAssay (NCI):
Compounds without any hit were thinned out: in the full panel of roughly 83,000, 20% have a hit.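 Activity criterion: percent growth below 10, measured after cells in 96-well plates were exposed to a single compound concentration for 48 hours.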 The source made the active and inactive calls.

These compounds were tested on HL-60(TB) leukemia (assay: NCI-60 one-dose screen, 48 h (100 = growth as untreated, 0 = no growth, -100 = all killed)). Conditions: 10 µM unless noted.

SMILES	growth
COC(=O)Nc1nc2ccc(C(=O)c3cccc(I)c3)cc2[nH]1	-41.7% (active)
O=C(NCCN1CCOCC1)c1cncnc1Nc1ccc2c(ccn2Cc2ccccn2)c1	99.7% (inactive)
COc1cc(/C=C/C(=O)c2ccc(Nc3nc(Nc4ccc(F)cc4)nc(Nc4ccc(Cl)cc4)n3)cc2)cc(OC)c1OC	-32.1% (active)
COC(=O)c1cccnc1	102% (inactive)
CCN(CC)c1ccc(N=C2C=CC(=O)C=C2NC(C)=O)cc1	55.3% (inactive)
NS(=O)(=O)c1ccc(CCN2C(=O)/C(=C\c3ccc(Cl)cc3)C=C2c2ccc(Oc3ccccc3)cc2)cc1	83.7% (inactive)
COCc1nc(NS(=O)(=O)c2ccc(N)cc2)nc(C)c1Br	114% (inactive)
CN(C)CCOc1nc2c3ccncc3cc(-c3cccc(Cl)c3)c2c2cnccc12	33.4% (inactive)
CC(=O)OC(C(=O)O)c1ccccc1 (centres undefined)	3.72% (active)
COc1cc(NC(=O)NCc2ccco2)ccc1-c1ccc(NC(=O)NCc2ccco2)cc1OC	57.4% (inactive)
O=C1c2ccccc2NC(n2sc3ccccc3c2=O)N1c1ccccc1 (centres undefined)	87.9% (inactive)
c1cnc2[nH]cc(-c3csc(-c4cn(CCCN5CCCCC5)c5ccccc45)n3)c2c1	-2.66% (active)
CCN(CC)CCNc1ccc(N=Nc2cnc3ccccc3c2)c2ccccc12	-72.2% (active)
O=C1OCCCCCCCCCC#Cc2ccccc21	88.7% (inactive)
O=C1/C(=C\c2ccc([N+](=O)[O-])cc2)CS(=O)(=O)C/C1=C/c1ccc([N+](=O)[O-])cc1	-38.4% (active)
O=C1CCCCN1CCCCC#Cc1ccccc1C#Cc1ccccn1	78.2% (inactive)
COc1ccc2nc3cc(Cl)ccc3c(Nc3ccc(O)cc3)c2c1	44.2% (inactive)
COc1ccc(Cn2cc3c(c2)-c2oncc2CC3)cc1OC	2.83% (active)
c1ccc2[nH]c(-c3cc(-c4ccc5c(c4)OCO5)n[nH]3)nc2c1	13.3% (inactive)
CCN(CC)CCOc1ccc(C2=C(c3ccccc3)CCc3cc(OC)ccc32)cc1	-54.4% (active)
CCN(CC)CCC(CNc1ccnc2cc(Cl)ccc12)c1ccc(Cl)cc1 (centres undefined)	-53.9% (active)
C#Cc1cccc(Nc2nc(C)nc3cc(NC(=O)CCl)ccc23)c1	-58% (active)
CC(=O)C1=C(O)C=C2Oc3c(C(=O)/C=C/c4cc(Cl)cc(Cl)c4)c(O)c(C)c(O)c3[C@]2(C)C1=O	-34.8% (active)
COc1ccc(NC(=O)c2ccc(Nc3ncnc4c3cnn4-c3cccc(F)c3)cc2)cc1	94.9% (inactive)
